# Shown are actives, neighbours in structure and some others; about 7.2% of the full set was active somewhere.
# Mot1-301 SUMO: SUMOylation pathway inhibition by Mot1-301 growth rescue; S. cerevisiae Mot1-301 growth rescue, ATP luminescence, 38.5C; percent above DMSO median, 100 means doubled; growth rescue, % at 18.8 µM; actives 1% (n = 320,000); AID 2716;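 active = every valid replicate shows activation above 250% relative to neutral control wells; inactive = the rest, any valid replicate at or below 250%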
# ALR inh: inhibitors of human sulfhydryl oxidase ALR | P55789 | purified ALR, DTT oxidation, H2O2 HRP-luminol luminescence | inhibition, % (test concentration not listed) | actives 3.8% (n = 290,000) | AID 485317;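 active = mean replicate inhibition above about 79%, with every replicate also reaching it, limit read from the data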
# Target sequence (P55789 whole entry, looked up): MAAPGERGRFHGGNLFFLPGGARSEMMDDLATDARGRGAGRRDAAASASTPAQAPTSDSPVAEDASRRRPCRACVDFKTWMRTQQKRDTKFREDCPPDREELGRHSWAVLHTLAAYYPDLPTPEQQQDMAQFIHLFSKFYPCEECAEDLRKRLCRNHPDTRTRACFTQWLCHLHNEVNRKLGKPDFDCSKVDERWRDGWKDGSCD
# A1 inh: inhibitors of the anti-apoptotic protein A1, read as caspase activation | MEF A1-2A-BIM cells, Caspase-Glo 3/7 luminescence, 3 h; percent of clofoctol response, vehicle zero | caspase activation, % (test concentration not listed) | actives 0.066% (n = 330,000);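 active = over half of replicate activation scores above 10%, or exactly half above 10 with the replicate mean above 10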
# VLA-4 inh: inhibition in a human VLA-4 binding assay. P13612. VLA-4 expressing cells, ligand binding flow cytometry. inhibition, % (about 7 µM as worked out from the volumes in the protocol). actives 0.2% (n = 330,000). AID 2557; in the data active = inhibition above about 50%
# Efflux pump mplx: blocks antifungal efflux pumps in multiplex yeast assay | S. cerevisiae Candida pump triplex, Nile Red efflux | inhibition, % at 10 µM | AID 485275 | actives 0.44% (n = 330,000);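 active = plate passing quality check with inhibition over a set limit, or well fluorescence over plate mean plus 4 SD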;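 note: Nile Red retained in pooled yeast measured as flow cytometry median fluorescence; higher means more Nile Red kept so more efflux inhibition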
# AHR act: activators of human aryl hydrocarbon receptor; P35869; AHR-responsive luciferase reporter cells, luminescence; activation, % at 5 µM; actives 2.5% (n = 320,000); AID 2796; in the data active = activation above about 47%
# Hits are given with their value; - = inactive; . = not tested or not shown.
SMILES,Mot1-301 SUMO,ALR inh,A1 inh,VLA-4 inh,Efflux pump mplx,AHR act
COc1cc2c(cc1OC)C1(CCCC1)C(N)=C2C#N,-,-,-,-,-,47.5
C=CCn1c(-c2ccc(OC)cc2)csc1=Nc1c(C)n(C)n(-c2ccccc2)c1=O,-,-,-,-,-,-
Cc1nc2ccccn2c1C(=O)NN=C1C2CC3CC(C2)CC1C3,-,.,-,-,-,48
COc1ccccc1C(C[N+](=O)[O-])c1c(N)n(C)c(=O)n(C)c1=O (centres undefined),594.2,-,-,-,-,-
Cc1ccc2oc(-c3cccc(NC(=S)NC(=O)/C=C/c4ccco4)c3)nc2c1,-,.,-,-,-,67
O=C(NCc1ccc(Cl)cc1)C(=O)c1cn(CC(=O)N2CCOCC2)c2ccccc12,-,-,-,-,-,-
COc1ccc(C2=Nn3c(nnc3-c3ccccn3)SC2)cc1OC,-,-,-,-,-,-
CCOc1cc(/C=C2/C(=O)ON=C2C)ccc1O,-,99,-,-,-,-
COc1ccccc1NC(NC(=O)c1ccccn1)C(Cl)(Cl)Cl (centres undefined),-,.,-,-,-,-
CCOc1cc(C(=S)N2CCCC2)ccc1O,-,.,-,-,-,-
CCOc1cc(C2NC(=O)NC2=O)ccc1O (centres undefined),-,-,-,-,-,-
O=C(O)Cc1c(C(=O)O)[nH]c2ccc(C(=O)O)cc12,-,.,-,-,-,-

# Screening data as filed in PubChem BioAssay.
